In PubChem BioAssay AID686979 (National Center for Advancing Translational Sciences (NCATS), 2013):
Several values for one entry are separate records, joined by “and”; a condition that tells them apart may be missing. Equal entries are not always repeated. The whole screen tested about 420,000 compounds, of which about 50,000 (12%) were called active. Entries that show only a call come without a potency. Another 26% or so got no clear call; they are omitted. The call rests on the fitted dose curve; in most records, active means well fitted inhibition curve with a large enough effect; inconclusive means small, poorly fitted or top-dose-only effect; inactive means flat fitted curve, though single readings scatter. The full list was thinned out, with actives kept by preference. Where a structure was tested more than once in an assay, its records may differ in their call.
Potency means the concentration at half of the fitted maximal effect.

Assay: qHTS for Inhibitors of human tyrosyl-DNA phosphodiesterase 1 (TDP1): qHTS in cells in presence of CPT; further: nearly all actives have a fitted effect of over 55% in size
Conditions: chicken DT40 Tdp1-/-;hTDP1 cells + 20 nM CPT, ATP luminescence, 48 h; series mostly up to 46.2 µM
How it was run: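 Chicken DT40 Tdp1-/- cells complemented with human TDP1, 400 cells/well, exposed to compounds plus 20 nM camptothecin for at least 48 h at 37 C; viability read as ATP content by CellTiter-Glo luminescence.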
In the case of `CCCNC(=O)c1cnc(-c2ccccc2)nc1-c1ccccc1`, the Potency is reported as “inactive”. With `COc1ccc(S(=O)(=O)Nc2ccc3cn[nH]c3c2)cc1[N+](=O)[O-]` the Potency was “inactive”. With `CCc1nc2ccc(C(=O)N3CCN(S(=O)(=O)CC)CC3)cn2c1N(C=O)CCC(C)C` the Potency was “inactive”. With `COc1ccccc1N1CCN(C(=O)c2ccc(NC3=NC4CS(=O)(=O)CC4S3)cc2)CC1` (configuration not stated) the Potency was “inactive”. With `Cc1nc(NC(=O)C2CCCCC2)sc1C` the Potency was “inactive”. In the case of `COc1ccc(C2CC(c3cccs3)=NN2C(=O)COC(=O)c2cc3ccccc3cc2O)cc1OC` (configuration not stated), the Potency is reported as “inactive”. In the case of `NS(=O)(=O)c1ccc(NC(=O)C(=O)Nc2ccc3nc4n(c(=O)c3c2)CCCCC4)cc1`, the Potency is reported as “inactive”. With `CCCCNC(=O)OC1CC2CC1[C@H]1CCCCN1C2=O` (some centres not stated) the Potency was “inactive”. In the case of `CC(C)C(=O)Nc1ccc2c(c1)oc1ccccc12`, the Potency is reported as “inactive”. For `C/C(Cc1ccccc1)=N\NC(=O)CNC(=O)c1ccccc1Cl`, the Potency was “inactive”. For `Brc1ccc(Nc2c3c(nc4ncnn24)CCC3)cc1`, the Potency was 25.9 µM (active). For `COc1ccc(C(=NN)c2ccc(OC)cc2)cc1`, the Potency was “inactive”. With `COc1cc(C)c(C)cc1S(=O)(=O)N1CCCc2ccccc21` the Potency was 16.4 µM (active). With `CCCOc1ccc(C(=O)C(CCC(CNCC)C(=O)c2ccc(OCCC)cc2)CNCC)cc1` (configuration not stated) the Potency was 0.651 µM (active). With `COc1ccc(NS(=O)(=O)c2ccc(NC(C)=O)cc2)cc1OC` the Potency was 9.2 µM (active). With `O=C(c1cccnc1NCc1ccccc1)N1CCOCC1` the Potency was “inactive”. For `CC(C)c1ccc(C2C(C(=O)c3ccco3)=C(O)C(=O)N2CC2CCCO2)cc1` (configuration not stated), the Potency was 20.6 µM (active). In the case of `COc1ccccc1OCCC(=O)OCC(=O)NCc1ccccc1`, the Potency is reported as “inactive”. For `COc1ccccc1NC(=O)C1CCN(C(=O)c2ccc(C(C)(C)C)cc2)CC1`, the Potency was 23.1 µM (active). For `CC1=C(C(=O)Nc2cccc(C(=O)NCC(C)c3ccccc3)c2)SCCO1` (configuration not stated), the Potency was 16.4 µM (active). For `CCC(C)c1ccc(NC(=O)COC(=O)C2CCCC2)cc1` (configuration not stated), the Potency was “inactive”. In the case of `O=C(NCCc1c[nH]c2ccccc12)c1cccc(Br)c1`, the Potency is reported as “inactive”. With `Cc1cc(=O)oc2cc(OCC(=O)Nc3nnc(C4CC4)s3)ccc12` the Potency was “inactive”. In the case of `COc1ccc2[nH]cc(CCN3C(=O)c4ccc(C(=O)O)cc4C3=O)c2c1`, the Potency is reported as “inactive”. With `CN(C)S(=O)(=O)N1CCC(Oc2cccc(C(=O)NCCCC3CCCC3)c2)CC1` the Potency was 18.4 µM (active). In the case of `CN=C(c1ccccc1)c1c(C)cccc1C`, the Potency is reported as “inactive”. In the case of `CCOC(=O)C1CCCN(C(=O)c2ccc(CS(=O)(=O)c3ccc(Br)cc3)o2)C1` (configuration not stated), the Potency is reported as “inactive”. With `COc1cc(/C=C2/C(=O)ON=C2C)ccc1OCc1ccccc1F` the Potency was 11.6 µM (active). With `CC1(C)CC(=O)C=C(N2CCOCC2)C1` the Potency was “inactive”. For `O=C(CSc1nc2ccccc2c(=O)n1CCCO)N1CCc2ccccc21`, the Potency was “inactive”. With `COc1cccc(C(=O)NC(=O)Nc2nc(C)cc(C(F)(F)F)n2)c1` the Potency was “inactive”. In the case of `COc1ccc(C(=O)C2CCCN(C(=O)c3ccc(OC)o3)C2)c(C)c1` (configuration not stated), the Potency is reported as 20.6 µM (active). For `CC1CCCCN1CCCNc1ccc(C(CC(N)=O)NC(=O)c2ccccc2)cc1[N+](=O)[O-]` (configuration not stated), the Potency was “inactive”. In the case of `COc1ccc(CNC(=O)C2CCCC2)cc1`, the Potency is reported as “inactive”. In the case of `CC(C)CNS(=O)(=O)c1ccc(CCC(=O)NCc2ccc(Cl)cc2)cc1`, the Potency is reported as “inactive”. In the case of `COc1ccc(CCNc2nc(C)cc(C)n2)cc1OC`, the Potency is reported as “inactive”. For `CC(=O)c1ccc(S(=O)(=O)N2CCC(Oc3ccc(-n4cnnn4)cc3)CC2)cc1`, the Potency was “inactive”. For `CCCCCCCC[n+]1cccc(C(=O)N2c3c(nc(N)[nH]c3=O)NC(C)C2C)c1` (configuration not stated), the Potency was “inactive”. In the case of `O=C(Nc1ccc(Cl)cc1)Nc1ccc(Oc2cccnc2)nc1`, the Potency is reported as 18.4 µM (active). In the case of `CN(C)C(CNC(=O)c1ccc(S(=O)(=O)NCc2ccco2)cc1)c1ccccc1` (configuration not stated), the Potency is reported as “inactive”. In the case of `Cc1c(C)n(Cc2ccc(Cl)cc2)c2ccc(C(=O)NCCCN3CCOCC3)cc12`, the Potency is reported as 23.1 µM (active). For `CCCC(c1nnnn1C(C)(C)C)N1CCN(Cc2ccccc2)CC1` (configuration not stated), the Potency was “inactive”. With `COc1ccc(S(=O)(=O)N2CCN(C(=S)NCC3CCCO3)CC2)cc1OC` (configuration not stated) the Potency was “inactive”. In the case of `COc1ccc(CCNC(=O)C2CCN(c3nn4c(=O)cc(C)nc4s3)CC2)cc1OC`, the Potency is reported as “inactive”. For `Cc1ccc(O)c(-c2cc(C(=O)NCc3ccccc3)[nH]n2)c1`, the Potency was “inactive”. For `COc1ccc(CCn2c3c(c(=O)[nH]c2=S)CN(C(C)C)CN3)cc1OC`, the Potency was “inactive”. For `CCOC(=O)c1cc(-c2nnc(-c3cc(OC)c(OC)c(OC)c3)o2)c(C)nc1C`, the Potency was 16.4 µM (active). In the case of `CN(C)S(=O)(=O)c1cccc(NC(=O)Cc2ccsc2)c1`, the Potency is reported as “inactive”. With `NC(=S)N/N=C/c1coc2cc(Cl)ccc2c1=O` the Potency was “inactive”. With `CCC1(C2CCN(C(=O)c3cccc(F)c3F)CC2)NC(=O)N(CCc2scnc2C)C1=O` (configuration not stated) the Potency was “inactive”. For `O=C(OCCN1C(=O)c2ccccc2C1=O)[C@@H]1CC(O)CN1S(=O)(=O)c1ccccc1[N+](=O)[O-]` (some centres not stated), the Potency was “inactive”. For `Nc1ccccc1N`, the Potency was “inactive and 4.86 µM (active)”. For `COc1ccc(S(=O)(=O)N2CCN(C(=O)N(C)C)C2C)cc1` (configuration not stated), the Potency was “inactive”. For `O=C1c2ccccc2C(O)N1Cc1ccccc1` (configuration not stated), the Potency was “inactive”. In the case of `O=C(COC(=O)c1ccccc1Br)Nc1nnc(-c2ccccc2)o1`, the Potency is reported as “inactive”. For `Cc1ccc2nc(N(CCN(C)C)C(=O)C3=COCCO3)sc2c1`, the Potency was “inactive”. With `Cc1ccc(S(=O)(=O)N(Cc2ccc(Cl)cc2)c2ccccc2C(=O)NCc2cccnc2)cc1` the Potency was 18.4 µM (active). For `Cc1ccc(S(=O)(=O)NCCC(=O)NC2CCN(Cc3ccccc3)CC2)cc1`, the Potency was “inactive”. For `CC(C)Cc1nnc(NC(=O)CCNC(=O)c2ccccc2Cl)s1`, the Potency was “inactive”. In the case of `CC[C@@H](C)[C@@H](C(=O)N1CCN(C(=O)OC(C)(C)C)CC1)n1cc(CCC(=O)O)nn1`, the Potency is reported as “inactive”. With `O=C(O)CCC(=O)N(Cc1ccccc1)Cc1ccccc1` the Potency was “inactive”. In the case of `C=CCN1C(=NC(=O)COc2ccccc2)SC2CS(=O)(=O)CC21` (configuration not stated), the Potency is reported as “inactive”. In the case of `O=C(O)C1=C(C(=O)O)C2CCC1C2`, the Potency is reported as “inactive”. With `COc1ccc(CN2CN(C(C)C)CSC2=S)cc1` the Potency was 2.91 µM (active). For `CC1(C(=O)NS(=O)(=O)c2cccs2)CCN1C(=O)Cc1ccc(-c2ccccc2)cc1` (configuration not stated), the Potency was “inactive”. With `Cc1cc(C)c2c(n1)sc1c(=O)n(-c3ccccc3)c(=O)[nH]c12` the Potency was “inactive”. With `O=C(Nc1cccc([N+](=O)[O-])c1)Nc1ccc(Cl)cn1` the Potency was “inactive”. For `Cc1nn2c3cc(N4CCOCC4)ccc3nc2c2ccccc12`, the Potency was “inactive”. With `CC1CC(C)CN(C/C=C/c2ccccc2[N+](=O)[O-])C1` (configuration not stated) the Potency was “inactive”. In the case of `O=S(=O)(Nc1ccc(Cl)cn1)c1cnc(Cl)c(Br)c1`, the Potency is reported as “inactive”. For `COc1ccc2oc(-c3ccc(C)c(NC(=O)c4sc5ccccc5c4Cl)c3)nc2c1`, the Potency was “inactive”. For `COc1ccc(CCNC(=O)c2ccc(NC(=O)CC3SC(N4CCCCC4)=NC3=O)cc2)cc1OC` (configuration not stated), the Potency was “inactive”. For `CCCNC(=S)N1CCC(NC(=O)c2ccc(OC)cc2)CC1`, the Potency was “inactive”. With `Cc1cc(N/N=C\c2ccc(Br)cc2)nc(-n2nc(C)cc2C)n1` the Potency was 1.64 µM (active). With `O=C(CSc1ccccc1)Nc1cc(Cl)ccc1Oc1ccccc1` the Potency was “inactive”. With `COc1ccc(OCC(=O)Nc2ccc(NC(=O)c3ccco3)c(C)c2)cc1` the Potency was “inactive”. For `CCS(=O)(=O)N1CCC(C(=O)N2CCN(c3ccccc3)CC2)CC1`, the Potency was “inactive”. With `O=C(O)c1ccc(Nc2nc(-c3ccccc3)c3cc(Br)ccc3n2)cc1` the Potency was “inactive”. With `CNC(=O)c1sc(NCc2ccccc2OC)nc1C` the Potency was “inactive”. For `O=C(COC(=O)c1c2c(nc3ccccc13)CCCC2)c1ccc(Br)s1`, the Potency was 8.2 µM (active). For `CCOC(=O)c1ccccc1NC(=O)COC(=O)CCC(=O)N1CCOCC1`, the Potency was “inactive”. In the case of `COC(=O)C(CC(=O)Nc1cc(C)ccc1C)Nc1ccccc1OC` (configuration not stated), the Potency is reported as “inactive”. In the case of `O=C(Cn1ncc2c3ccccc3n(Cc3ccccc3)c2c1=O)NCc1ccccn1`, the Potency is reported as “inactive”. In the case of `CCCCC[C@H]1CN(C2CCCCC2)C(=O)[C@@H]1CC(=O)NCc1ccc(OC)cc1`, the Potency is reported as 16.4 µM (active). With `CSc1ccccc1NC(=O)c1ccc2c(c1)CCN2S(C)(=O)=O` the Potency was “inactive”. With `COc1c(C)cc(C(O)c2ncc(-c3cccc(C(F)(F)F)c3)[nH]2)cc1C` (configuration not stated) the Potency was 23.1 µM (active). In the case of `CCOC(=O)C1CCN(C(=O)CN2C(=O)c3cccnc3Oc3ccc(C)cc32)CC1`, the Potency is reported as “inactive”. With `COc1ccc(-c2ccc(CN3C(CC(C)C)C(=O)N(Cc4cn(CC5CCCCC5)nn4)CCS3(=O)=O)cc2)cc1` (configuration not stated) the Potency was 18.4 µM (active). In the case of `Cc1cccc2cc(CN(Cc3nnnn3Cc3ccccc3)C3CCCC3)c(=O)[nH]c12`, the Potency is reported as 20.6 µM (active). For `COc1ccc(CN2C(=O)C(CC(=O)NCCN3CCOCC3)CC(C(=O)N(C(C)C)C(C)C)=C2C)cc1` (configuration not stated), the Potency was “inactive”. In the case of `COc1cc(/C=N/NC(=O)CNC(=O)c2ccncc2)ccc1OC(C)=O`, the Potency is reported as “inactive”. With `Cn1c(=O)c2c(nc(SCC(=O)Nc3ccc(F)cc3)n2Cc2ccccc2)n(C)c1=O` the Potency was 4.61 µM (active). In the case of `CC1CCCCC1NC(=O)CN1CCC(O)(c2ccc3c(c2)OCO3)CC1` (configuration not stated), the Potency is reported as “inactive”. In the case of `COC(=O)c1sccc1NS(=O)(=O)c1ccc(F)cc1F`, the Potency is reported as “inactive”. For `O=C(NNC(=S)NCc1ccco1)C(c1ccccc1)c1ccccc1`, the Potency was “inactive”. For `Cc1cc(OC(C)C(=O)Nc2ccc(S(=O)(=O)Nc3onc(C)c3C)cc2)cc(C)c1Cl` (configuration not stated), the Potency was “inactive”. For `Cc1nn(C(C)CC(=O)O)c(C)c1C` (configuration not stated), the Potency was “inactive”. In the case of `CCOC1CS(=O)(=O)CC1OCC` (configuration not stated), the Potency is reported as “inactive”. For `Cn1c(=O)n(C)c2cc(C(=O)Nc3ccc(Br)cc3)ccc21`, the Potency was “inactive”. For `COc1cccc(Cn2c(=O)cnc3cncnc32)c1`, the Potency was 1.46 µM (active). With `COc1cc(-c2cccnc2)cc2c1OCCN(C(=O)Cc1csc(C)n1)C2` the Potency was “inactive”. In the case of `COc1ccc(NC(=O)CC2C(=O)OCC3CCCCN32)cc1Cl` (configuration not stated), the Potency is reported as “inactive”.
